PubChem BioAssay AID2728 (Broad Institute, 2010)
This is one part of the list. Records with an inconclusive call do not appear. Values without a mark were called inactive.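 How the source made its calls: active means every replicate shows growth inhibition above 50%; inconclusive means at least half but not all replicates above 50% inhibition; inactive means under half of replicates above 50% inhibition.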

Test: growth inhibition of V. harveyi BB721, confirmation, cytotoxicity control for AI-2 quorum sensing inhibitors, strain BB721, absorbance OD600 (AID 2728)
Settings: Vibrio harveyi BB721 growth, 9 h, at 7.5 µM, stronger effect = higher value

SMILES	growth inhibition [%]
O=C(COc1ncnc2ccccc12)NC(=O)NCc1ccccc1	27.2
O=C(Cn1cnc2ccccc2c1=O)Nc1cccc(S(=O)(=O)N2CCCCC2)c1	14
COc1ccc(/C(N)=N/OC(=O)Cc2ccccc2)cc1	-4.72
CCOC(=O)c1nn(-c2cccc(C)c2)cc1C(=O)c1ccccc1	-7.63
CN(Cc1cnccn1)C(=O)c1cc(COc2cccc(C(F)(F)F)c2)on1	18.2
CC(CNc1ccc([N+](=O)[O-])cc1)NC(=O)c1ccccc1Br (stereo unspecified)	-16.1
O=C(Nc1ccc(F)c(Cl)c1)C1CCN(S(=O)(=O)c2cccnc2)CC1	14.5
O=C(c1cc(-c2cccc(O)c2)on1)N1CCc2ccccc2C1	2.13
O=C(COC(=O)C1CCCCC1)Nc1ccc([N+](=O)[O-])cc1	-40.8
N/C(=N\OC(=O)CCc1ccccc1)c1cccnc1	0.547
COC(=O)C1CCN(C(=O)c2ccc3oc(Cc4ccc(Cl)cc4)nc3c2)CC1	19.1
O=C(/C=C/c1ccc2c(c1)OCO2)NCc1ccc(F)cc1	16.5
Cc1ccsc1C(=O)OCC(=O)c1cc2ccccc2o1	4.04
Cc1ccc(Cc2nc(-c3cccc(C)c3)no2)cc1	19.7
Cc1cc(CN(C)C(=O)c2cc(COc3ccc(C)c(C)c3)on2)n[nH]1	28.4
O=C(/C=C/c1ccc2c(c1)OCCO2)c1ccc(O)cc1	-21.7

SMILES	growth inhibition [%]
CCOc1ccc(/C=N/NC(N)=S)cc1	18
CC(=O)c1cccc(OCc2cc(C(=O)NC(C)Cc3cccnc3)no2)c1 (stereo unspecified)	8.38
Cc1ccc(NC(=O)C2CC2c2ccccc2)cc1 (stereo unspecified)	7.3
COc1cccc(NC(=O)NCc2ccc(F)cc2)c1	-16.1
O=C(CCC(=O)c1cccs1)Nc1nc2ccccc2s1	-0.412
Cc1nn(CC(=O)Nc2ccc(F)cc2)c(=O)c2ccccc12	0.351
Cc1cc(C(=O)OCC(=O)Nc2ccc(F)c(F)c2)c(C)o1	-6.2
O=C1COc2ccc(S(=O)(=O)Nc3ccc(OC(F)(F)F)cc3)cc2N1	55
Cc1cccc(CSc2ccc(-c3cccs3)nn2)c1	-12.7
CC(C)(C)c1ccc(OC2=CS(=O)(=O)c3ccccc32)cc1	26.8
S=C(NCc1ccc(Cl)cc1)NC1CCCCC1	12.8
COC(=O)c1ccc(SCc2ccccc2)nc1	-21
Cc1ccc(Oc2cnn(-c3ccccc3)c(=O)c2Br)cc1	4.98
Cc1ccccc1NC(=O)CCOc1ccccc1	-7.16
Cc1ccc(NS(=O)(=O)c2ccc3c(c2)NC(=O)CO3)cc1	18.2
